The values below come from ChEMBL document CHEMBL1157539, “Thousands of chemical starting points for antimalarial lead identification” (Nature, 2010).

As usually defined, the Inhibition is how much of the control response was suppressed. High values mean strong suppression, low ones little suppression.

Holding throughout (format): functional
Assay [1] has as its system Plasmodium falciparum. In words: GSK_TCMDC: Inhibition of Plasmodium falciparum 3D7 in whole red blood cells, using parasite LDH activity as an index of growth. Test compounds present at 2uM.
Assay [2] relates to Plasmodium falciparum. Kind of assay: GSK_TCMDC: Inhibition of Plasmodium falciparum Dd2 in whole red blood cells, using parasite LDH activity as an index of growth. Test compounds present at 2uM.
For another assay, the system named is HepG2. Kind of assay: GSK_TCMDC: Percent inhibition of human HepG2 cell line. Test compounds present at 10uM.

Structures are written as SMILES.

On to `C=C[C@]1(C)C[C@@H](OC(=O)CNC[C@@H](O)CN2C[C@H](c3ccnc4ccc(OC)nc34)OC2=O)[C@@]2(C)[C@@H]3C(=O)CC[C@@]3(CC[C@@H]2C)[C@@H](C)[C@@H]1O`, for which the Inhibition in the assay with Plasmodium falciparum [1] was 89%; with Plasmodium falciparum [2], 82%; with HepG2 it was 0%.
Consider `CCn1c(-c2nonc2N)nc2c(Cl)ncc(O[C@H](CCN)c3ccccc3F)c21.Cl`, for which the figures for the Inhibition in the assay on Plasmodium falciparum [1], in the assay on Plasmodium falciparum [2] and in the assay with HepG2 were 96%, 88% and 15%, respectively.
The matching figures for `O=C(Nc1cc(Cl)cc(Cl)c1)c1cc(Cl)c(=O)n(Cc2ccc(Cl)cc2)c1`: 89%, 57% and 7%.
The matching figures for `Cc1ccc(/C=C/C(=O)NCCCCCN2CCN(C(=O)Nc3ccc(Cl)c(C(F)(F)F)c3)CC2)cc1`: 93%, 0% and 10%.
The matching figures for `COc1ccc2nc3cc(Cl)ccc3c(NCCNCC(O)CO)c2n1.Cl` (stereo not drawn): 100%, 100% and 12%.
Consider `COc1c(I)cc(Cc2cnc(N)nc2N)cc1I`, for which the values for the Inhibition with Plasmodium falciparum [1], with Plasmodium falciparum [2] and with HepG2 were 91%, 0% and 5%, respectively.
The matching figures for `CCCCc1cc(NCC)nc(Nc2ccc(F)cc2)n1`: 98%, 56% and 33%.
In the same order, the values of `CCn1c(-c2cc(C)on2)nc2cnc(Oc3ccc(C(=O)N4CC(=O)N(C)C4C(C)(C)C)cc3)cc21` (stereo not drawn) are 81%, 57% and 44%.
`O=c1cc(NCCCNCc2cc(F)cc(C(F)(F)F)c2)[nH]c2ccccc12`: the Inhibition with Plasmodium falciparum [1] is listed as 92%; in the assay on Plasmodium falciparum [2] it was 15%; in the assay with HepG2 it was 0%.
In the same order, the values of `CC(C)Oc1cc2c(cc1NS(=O)(=O)c1ccc(-c3ccc(Cl)s3)cc1F)CCN(C)CC2.Cl` are 99%, 1% and 23%.
The matching figures for `CC1(C)N=C(N)N=C(N)N1OCc1ccc2c(c1)OCO2`: 93%, 86% and 66%.
In the same order, the values of `c1ccc(-c2cccnn2)cc1` are 98%, 6% and 0%.
Regarding `Cc1cc(NCCCCCCNc2cc(C)nc3c(C)cccc23)c2cccc(C)c2n1.Cl`, the Inhibition in the assay on Plasmodium falciparum [1] was found to be 100%; in the assay with Plasmodium falciparum [2], 9%; with HepG2, 23%.
In the same order, the values of `Cl.NC1CCN(CCc2ccc(NS(=O)(=O)c3cccc4ccccc34)cc2)CC1` are 94%, 4% and 21%.
Regarding `O=C(Nc1ccc(Cl)cc1)Nc1cccc(-c2ccc(-c3nc4ccccc4[nH]3)cc2)c1`, the values for the Inhibition in the assay with Plasmodium falciparum [1], in the assay on Plasmodium falciparum [2] and with HepG2 were 87%, 6% and 19%, respectively.
In the same order, the values of `COc1cc(-c2cc(-c3ccc(OCCN(C)C)cc3)[nH]c2-c2ccncc2)ccc1Cl.Cl` are 100%, 100% and 28%.
In the same order, the values of `Cc1ccccc1CN1CCCN(Cc2ccc(C(=O)Nc3ccc(Cl)cc3)cc2)CC1.O=C(O)C(F)(F)F` are 93%, 15% and 48%.
In the same order, the values of `Oc1cc(NCc2ccccc2NCc2ccc(Cl)c(Cl)c2)nc2ccccc12` are 93%, 98% and 10%.
For the compound `COc1ccc(CCN(C)CCCN2CCC(NC(=O)c3cccc4c(=O)c5ccccc5[nH]c34)CC2)cc1OC.O=C(O)C(=O)O`, the Inhibition was 99% with Plasmodium falciparum [1], 72% in the assay on Plasmodium falciparum [2] and 19% with HepG2.
Regarding `NCc1ccc(CNCc2ccc(-c3ccc(-c4nc5cc(F)ccc5[nH]4)cc3)cc2)cc1.O=C(O)C(F)(F)F`, the Inhibition in the assay on Plasmodium falciparum [1] worked out at 100%; with Plasmodium falciparum [2], 99%; in the assay with HepG2 it was 12%.
For the compound `Cc1ccc(-c2nc3ccccc3o2)cc1NCc1cc(Cc2ccccc2)ccc1O`, the Inhibition with Plasmodium falciparum [1] came out at 82%; in the assay with Plasmodium falciparum [2] it was 50%; with HepG2 it was 45%.
In the same order, the values of `Cc1ccc(C2CCN(CCCCNC(=O)c3ccc(-c4ccc(C#N)cc4)cc3)CC2)c(O)c1` are 100%, 90% and 45%.
As to `CO/C(=C\C=C\c1cc2cc(Cl)c(Cl)cc2[nH]1)C(=O)NCC(C)(C)CN(C)C`, the Inhibition is on record as 81% in the assay on Plasmodium falciparum [1], 27% in the assay with Plasmodium falciparum [2] and 35% in the assay with HepG2.
In the same order, the values of `COc1ccc(NC(=O)N2CCCN(CCCCCNC(=O)/C=C/c3ccc(C(F)(F)F)cc3)CC2)cc1Cl` are 93%, 0% and 21%.
For the compound `O=C(/C=C/c1ccc(Cl)c(Cl)c1)NC1CCC(CN2CCC(c3coc4ccccc34)CC2)CC1` (stereo not drawn), the figures for the Inhibition in the assay on Plasmodium falciparum [1], with Plasmodium falciparum [2] and in the assay on HepG2 were 100%, 41% and 40%, respectively.
In the case of `CN1CCN(CCNc2c3ccccc3nc3c2ccc2ccccc23)CC1.Cl`, the figures for the Inhibition in the assay with Plasmodium falciparum [1], in the assay with Plasmodium falciparum [2] and with HepG2 were 100%, 66% and 76%, respectively.
In the same order, the values of `CC(CN1CCN(C)CC1)C(=O)Nc1cccc(-c2cccc(-c3nc4cc(F)ccc4[nH]3)c2)c1` (stereo not drawn) are 100%, 78% and 23%.
In the same order, the values of `COc1cc(NC(=O)c2ccc(-c3ccccc3)cc2)ccc1OCCCN1CCC(c2ccccc2)CC1.Cl` are 100%, 30% and 46%.
In the same order, the values of `Cl.O=c1cc(NCCCNCc2ccc(Cl)c(Cl)c2)[nH]c2cc(F)cc(F)c12` are 100%, 94% and 11%.
For `Cl.Nc1c(I)cc(C(=O)Nc2ccc3nc4c(c(N)c3c2)CCCC4)cc1I`, the figures for the Inhibition in the assay on Plasmodium falciparum [1], in the assay with Plasmodium falciparum [2] and with HepG2 were 100%, 99% and 40%, respectively.
The matching figures for `CN1CCCC(CN2CCN(Cc3ccc(-c4cccc(-c5nc6cc(F)ccc6[nH]5)c4)cc3)CC2)C1.O=C(O)C(F)(F)F` (stereo not drawn): 100%, 99% and 92%.
